# In ChEMBL document CHEMBL1961873, “Compounds: GSK PKIS; Assays: Nanosyn kinase panel” (2012):
# Columns and labels:
# [1] = target: Tyrosine-protein kinase Fyn (Homo sapiens) (UniProt P06241); details: at 1 µM
# [2] = target: Tyrosine-protein kinase HCK (Homo sapiens) (UniProt P08631); details: at 0.1 µM
# [3] = target: Tyrosine-protein kinase HCK (Homo sapiens) (UniProt P08631); details: at 1 µM
# [4] = target: Insulin-like growth factor 1 receptor (Homo sapiens) (UniProt P08069); details: at 0.1 µM
# Sequence of Insulin-like growth factor 1 receptor (Homo sapiens) (P08069 31-736 limits assumed): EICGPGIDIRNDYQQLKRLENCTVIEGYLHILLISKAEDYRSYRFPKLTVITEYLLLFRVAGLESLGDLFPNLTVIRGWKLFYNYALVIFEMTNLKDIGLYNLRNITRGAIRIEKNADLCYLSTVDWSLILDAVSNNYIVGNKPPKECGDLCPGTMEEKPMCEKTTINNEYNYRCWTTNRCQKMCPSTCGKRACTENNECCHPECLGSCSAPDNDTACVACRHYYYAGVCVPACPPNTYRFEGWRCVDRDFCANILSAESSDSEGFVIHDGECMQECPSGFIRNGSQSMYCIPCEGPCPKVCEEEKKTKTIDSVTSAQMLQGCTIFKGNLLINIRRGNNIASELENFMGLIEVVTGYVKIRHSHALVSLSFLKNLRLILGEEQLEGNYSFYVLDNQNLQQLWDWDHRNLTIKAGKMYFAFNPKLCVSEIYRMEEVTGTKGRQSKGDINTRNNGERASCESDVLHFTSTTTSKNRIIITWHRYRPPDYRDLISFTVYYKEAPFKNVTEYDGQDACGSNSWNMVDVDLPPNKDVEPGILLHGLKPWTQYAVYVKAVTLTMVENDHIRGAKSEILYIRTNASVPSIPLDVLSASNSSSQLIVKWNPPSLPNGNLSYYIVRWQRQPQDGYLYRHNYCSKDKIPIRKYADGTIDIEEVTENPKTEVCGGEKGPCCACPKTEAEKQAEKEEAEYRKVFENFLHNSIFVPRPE
# Sequence of Insulin-like growth factor 1 receptor (Homo sapiens) (P08069 741-1367 limits assumed): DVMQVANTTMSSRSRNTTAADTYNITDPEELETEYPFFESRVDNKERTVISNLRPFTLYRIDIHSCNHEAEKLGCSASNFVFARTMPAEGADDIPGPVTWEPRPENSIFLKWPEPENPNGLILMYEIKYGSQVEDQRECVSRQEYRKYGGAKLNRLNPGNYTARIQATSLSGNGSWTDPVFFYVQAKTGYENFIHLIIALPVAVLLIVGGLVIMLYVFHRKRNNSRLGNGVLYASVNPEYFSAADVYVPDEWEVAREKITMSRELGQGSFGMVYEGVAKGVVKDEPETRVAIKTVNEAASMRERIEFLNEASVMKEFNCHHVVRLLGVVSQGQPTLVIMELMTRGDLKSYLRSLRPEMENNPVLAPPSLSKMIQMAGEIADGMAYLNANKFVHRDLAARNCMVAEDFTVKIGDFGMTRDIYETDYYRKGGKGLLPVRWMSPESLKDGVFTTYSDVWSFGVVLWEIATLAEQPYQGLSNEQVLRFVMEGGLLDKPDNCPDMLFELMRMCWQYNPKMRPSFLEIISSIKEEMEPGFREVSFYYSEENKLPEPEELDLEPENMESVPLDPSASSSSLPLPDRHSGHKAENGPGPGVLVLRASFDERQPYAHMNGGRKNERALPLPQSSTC
# [5] = target: Insulin-like growth factor 1 receptor (Homo sapiens) (UniProt P08069); details: at 1 µM
# [6] = target: Insulin receptor (Homo sapiens) (UniProt P06213); details: at 0.1 µM
# [7] = target: Insulin receptor (Homo sapiens) (UniProt P06213); details: at 1 µM
# [8] = target: Insulin receptor-related protein (Homo sapiens) (UniProt P14616); details: at 0.1 µM
# [9] = target: Insulin receptor-related protein (Homo sapiens) (UniProt P14616); details: at 1 µM
# [10] = target: T1, Tyrosine-protein kinase ITK/TSK (Homo sapiens) (UniProt Q08881); details: at 0.1 µM
# T1 sequence (whole entry): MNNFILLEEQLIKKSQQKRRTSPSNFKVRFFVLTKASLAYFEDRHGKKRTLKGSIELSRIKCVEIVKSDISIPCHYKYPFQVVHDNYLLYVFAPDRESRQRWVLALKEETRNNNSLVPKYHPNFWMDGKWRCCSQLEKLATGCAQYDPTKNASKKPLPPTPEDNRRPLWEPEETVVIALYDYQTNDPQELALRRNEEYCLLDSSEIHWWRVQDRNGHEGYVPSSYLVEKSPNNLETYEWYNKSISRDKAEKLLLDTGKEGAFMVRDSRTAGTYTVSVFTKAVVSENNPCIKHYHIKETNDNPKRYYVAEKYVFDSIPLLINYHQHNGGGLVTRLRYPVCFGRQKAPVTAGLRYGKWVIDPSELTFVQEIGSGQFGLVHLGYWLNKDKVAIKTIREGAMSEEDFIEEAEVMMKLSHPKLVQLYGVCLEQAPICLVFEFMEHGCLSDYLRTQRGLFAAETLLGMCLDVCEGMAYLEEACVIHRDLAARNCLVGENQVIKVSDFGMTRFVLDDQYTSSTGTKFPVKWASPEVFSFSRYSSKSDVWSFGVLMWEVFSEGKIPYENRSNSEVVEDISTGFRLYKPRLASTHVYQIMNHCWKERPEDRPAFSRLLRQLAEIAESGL
# [11] = target: T1, Tyrosine-protein kinase ITK/TSK (Homo sapiens); details: at 1 µM
# [12] = target: Tyrosine-protein kinase JAK1 (Homo sapiens) (UniProt P23458); details: at 0.1 µM
# [13] = target: Tyrosine-protein kinase JAK1 (Homo sapiens) (UniProt P23458); details: at 1 µM
# [14] = target: Tyrosine-protein kinase JAK2 (Homo sapiens) (UniProt O60674); details: at 0.1 µM
# Sequence of Tyrosine-protein kinase JAK2 (Homo sapiens) (O60674 whole entry): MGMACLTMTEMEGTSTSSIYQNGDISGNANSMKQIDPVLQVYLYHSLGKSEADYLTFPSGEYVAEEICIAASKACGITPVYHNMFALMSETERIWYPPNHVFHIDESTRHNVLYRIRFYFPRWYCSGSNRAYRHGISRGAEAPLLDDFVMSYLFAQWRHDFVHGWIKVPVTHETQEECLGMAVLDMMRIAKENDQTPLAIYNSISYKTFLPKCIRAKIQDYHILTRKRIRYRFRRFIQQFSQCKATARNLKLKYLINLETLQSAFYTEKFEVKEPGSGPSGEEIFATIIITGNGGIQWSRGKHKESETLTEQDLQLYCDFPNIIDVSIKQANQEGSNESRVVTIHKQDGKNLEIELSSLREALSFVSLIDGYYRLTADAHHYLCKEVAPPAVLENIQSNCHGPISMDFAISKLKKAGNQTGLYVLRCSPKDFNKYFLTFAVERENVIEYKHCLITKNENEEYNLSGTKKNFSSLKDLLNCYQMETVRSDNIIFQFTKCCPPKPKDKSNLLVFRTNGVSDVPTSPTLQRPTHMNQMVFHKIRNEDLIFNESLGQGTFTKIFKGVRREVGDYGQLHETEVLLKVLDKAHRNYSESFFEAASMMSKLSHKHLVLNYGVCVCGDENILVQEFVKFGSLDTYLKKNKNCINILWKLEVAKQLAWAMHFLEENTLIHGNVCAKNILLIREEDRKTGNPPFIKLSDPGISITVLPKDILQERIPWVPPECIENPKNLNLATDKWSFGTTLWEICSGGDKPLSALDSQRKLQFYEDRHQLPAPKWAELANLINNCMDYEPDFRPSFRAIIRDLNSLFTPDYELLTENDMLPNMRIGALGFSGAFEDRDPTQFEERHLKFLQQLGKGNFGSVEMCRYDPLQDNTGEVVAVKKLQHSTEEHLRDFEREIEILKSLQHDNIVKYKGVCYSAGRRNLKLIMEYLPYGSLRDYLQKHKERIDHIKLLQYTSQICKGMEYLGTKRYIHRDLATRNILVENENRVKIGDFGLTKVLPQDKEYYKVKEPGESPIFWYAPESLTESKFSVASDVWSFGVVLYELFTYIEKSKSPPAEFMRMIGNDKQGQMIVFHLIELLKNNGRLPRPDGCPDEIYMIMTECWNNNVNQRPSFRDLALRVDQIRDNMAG
# [15] = target: Tyrosine-protein kinase JAK2 (Homo sapiens) (UniProt O60674); details: at 1 µM
# [16] = target: T2, Tyrosine-protein kinase JAK3 (Homo sapiens) (UniProt P52333); details: at 0.1 µM
# T2 sequence (whole entry): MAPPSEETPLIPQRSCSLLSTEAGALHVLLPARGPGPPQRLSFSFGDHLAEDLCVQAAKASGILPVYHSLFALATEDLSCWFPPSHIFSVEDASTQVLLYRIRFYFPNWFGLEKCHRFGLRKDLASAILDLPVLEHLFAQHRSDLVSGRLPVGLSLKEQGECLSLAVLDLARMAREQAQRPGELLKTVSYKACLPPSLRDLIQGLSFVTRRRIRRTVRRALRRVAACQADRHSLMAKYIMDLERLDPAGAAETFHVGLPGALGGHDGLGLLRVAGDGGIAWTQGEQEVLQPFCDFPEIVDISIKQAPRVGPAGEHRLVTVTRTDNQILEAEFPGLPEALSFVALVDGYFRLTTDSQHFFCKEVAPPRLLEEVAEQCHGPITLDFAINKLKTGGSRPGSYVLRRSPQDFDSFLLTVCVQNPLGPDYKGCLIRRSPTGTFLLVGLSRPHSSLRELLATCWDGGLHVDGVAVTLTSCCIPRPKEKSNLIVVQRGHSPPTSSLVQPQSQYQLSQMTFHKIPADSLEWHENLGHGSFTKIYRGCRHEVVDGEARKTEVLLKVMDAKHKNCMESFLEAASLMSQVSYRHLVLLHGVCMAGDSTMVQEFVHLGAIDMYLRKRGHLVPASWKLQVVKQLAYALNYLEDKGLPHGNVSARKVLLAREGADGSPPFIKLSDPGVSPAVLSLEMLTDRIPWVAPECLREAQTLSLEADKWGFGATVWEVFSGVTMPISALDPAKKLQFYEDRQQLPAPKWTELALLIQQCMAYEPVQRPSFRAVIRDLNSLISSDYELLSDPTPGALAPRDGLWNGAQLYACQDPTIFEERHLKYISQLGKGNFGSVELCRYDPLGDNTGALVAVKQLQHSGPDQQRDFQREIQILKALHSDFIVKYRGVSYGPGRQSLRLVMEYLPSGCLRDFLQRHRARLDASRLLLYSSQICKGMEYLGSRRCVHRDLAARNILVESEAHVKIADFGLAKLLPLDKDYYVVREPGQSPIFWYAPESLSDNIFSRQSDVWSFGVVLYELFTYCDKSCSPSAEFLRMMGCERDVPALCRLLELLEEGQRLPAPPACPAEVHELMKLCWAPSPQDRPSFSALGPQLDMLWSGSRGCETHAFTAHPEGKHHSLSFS
# [17] = target: T2, Tyrosine-protein kinase JAK3 (Homo sapiens); details: at 1 µM
# [18] = target: Vascular endothelial growth factor receptor 2 (Homo sapiens) (UniProt P35968); details: at 0.1 µM
# Sequence of Vascular endothelial growth factor receptor 2 (Homo sapiens) (P35968 whole entry): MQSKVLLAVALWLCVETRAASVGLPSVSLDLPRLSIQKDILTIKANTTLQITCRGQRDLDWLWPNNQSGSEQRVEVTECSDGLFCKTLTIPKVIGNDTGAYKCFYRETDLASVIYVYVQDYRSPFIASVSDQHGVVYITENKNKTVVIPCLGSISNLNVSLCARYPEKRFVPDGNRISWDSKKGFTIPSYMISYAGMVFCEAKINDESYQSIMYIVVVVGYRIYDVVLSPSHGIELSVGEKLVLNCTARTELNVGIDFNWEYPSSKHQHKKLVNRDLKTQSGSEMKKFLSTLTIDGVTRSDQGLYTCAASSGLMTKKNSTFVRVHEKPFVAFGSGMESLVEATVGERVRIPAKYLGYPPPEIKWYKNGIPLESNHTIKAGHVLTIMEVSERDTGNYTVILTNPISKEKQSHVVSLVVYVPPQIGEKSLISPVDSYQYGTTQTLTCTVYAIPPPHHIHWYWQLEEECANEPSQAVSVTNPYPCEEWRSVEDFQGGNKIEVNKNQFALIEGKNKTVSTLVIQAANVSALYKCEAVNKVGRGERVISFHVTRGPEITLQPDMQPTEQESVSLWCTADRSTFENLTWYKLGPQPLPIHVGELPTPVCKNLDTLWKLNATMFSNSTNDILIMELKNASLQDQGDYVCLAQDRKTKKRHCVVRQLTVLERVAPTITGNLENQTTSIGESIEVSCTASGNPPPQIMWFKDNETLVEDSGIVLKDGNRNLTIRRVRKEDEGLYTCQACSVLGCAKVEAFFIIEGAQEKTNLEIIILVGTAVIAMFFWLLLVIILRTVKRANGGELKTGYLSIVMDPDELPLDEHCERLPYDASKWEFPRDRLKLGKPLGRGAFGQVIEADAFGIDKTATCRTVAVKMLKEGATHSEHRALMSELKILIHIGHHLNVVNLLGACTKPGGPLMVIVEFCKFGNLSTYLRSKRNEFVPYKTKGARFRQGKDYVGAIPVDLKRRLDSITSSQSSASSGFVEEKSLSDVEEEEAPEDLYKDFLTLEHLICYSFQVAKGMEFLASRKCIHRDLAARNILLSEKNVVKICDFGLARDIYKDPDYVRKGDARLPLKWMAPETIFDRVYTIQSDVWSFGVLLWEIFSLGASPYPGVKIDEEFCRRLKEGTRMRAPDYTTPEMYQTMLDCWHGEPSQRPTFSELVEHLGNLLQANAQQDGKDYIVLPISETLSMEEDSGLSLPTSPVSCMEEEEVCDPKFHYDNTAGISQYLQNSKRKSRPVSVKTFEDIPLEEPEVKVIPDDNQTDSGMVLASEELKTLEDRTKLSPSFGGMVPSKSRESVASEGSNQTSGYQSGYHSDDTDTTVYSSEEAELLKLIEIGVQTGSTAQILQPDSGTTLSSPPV
# [19] = target: Vascular endothelial growth factor receptor 2 (Homo sapiens) (UniProt P35968); details: at 1 µM
# [20] = target: Mast/stem cell growth factor receptor Kit (Homo sapiens) (UniProt P10721); details: at 0.1 µM;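 further: values are mean inhibition of KIT, from the GSK PKIS dataset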
# Sequence of Tyrosine-protein kinase HCK (Homo sapiens) (P08631 2-526 limits assumed): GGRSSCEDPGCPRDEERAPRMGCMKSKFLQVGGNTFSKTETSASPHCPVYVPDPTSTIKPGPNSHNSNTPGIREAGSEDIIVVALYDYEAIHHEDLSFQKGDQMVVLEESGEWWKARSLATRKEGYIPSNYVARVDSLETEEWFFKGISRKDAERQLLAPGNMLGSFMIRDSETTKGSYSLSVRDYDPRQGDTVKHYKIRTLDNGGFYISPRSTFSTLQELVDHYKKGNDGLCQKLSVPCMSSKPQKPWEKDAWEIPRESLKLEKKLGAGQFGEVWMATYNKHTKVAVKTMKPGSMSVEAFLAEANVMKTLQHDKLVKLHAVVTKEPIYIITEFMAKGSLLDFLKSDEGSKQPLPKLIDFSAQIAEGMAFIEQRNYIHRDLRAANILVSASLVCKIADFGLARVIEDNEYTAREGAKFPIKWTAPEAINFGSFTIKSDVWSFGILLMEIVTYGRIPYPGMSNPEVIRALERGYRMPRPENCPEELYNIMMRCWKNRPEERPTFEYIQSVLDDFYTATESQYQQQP
# Sequence of Tyrosine-protein kinase Fyn (Homo sapiens) (P06241 2-537 limits assumed): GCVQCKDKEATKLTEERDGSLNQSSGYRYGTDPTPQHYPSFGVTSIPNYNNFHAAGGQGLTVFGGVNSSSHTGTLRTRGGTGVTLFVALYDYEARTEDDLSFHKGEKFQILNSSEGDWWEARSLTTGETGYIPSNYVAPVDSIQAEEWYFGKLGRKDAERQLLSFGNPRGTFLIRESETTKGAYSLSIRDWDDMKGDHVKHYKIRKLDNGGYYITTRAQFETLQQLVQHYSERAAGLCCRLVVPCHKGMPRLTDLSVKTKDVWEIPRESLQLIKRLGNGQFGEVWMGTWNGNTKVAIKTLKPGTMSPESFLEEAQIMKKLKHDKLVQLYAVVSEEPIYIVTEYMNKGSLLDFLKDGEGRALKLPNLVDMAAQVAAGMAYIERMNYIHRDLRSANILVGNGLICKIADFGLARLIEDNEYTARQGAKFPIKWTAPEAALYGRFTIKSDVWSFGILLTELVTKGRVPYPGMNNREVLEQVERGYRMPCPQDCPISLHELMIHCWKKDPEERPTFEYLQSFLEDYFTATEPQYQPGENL
SMILES,inhibition [1],inhibition [2],inhibition [3],inhibition [4],inhibition [5],inhibition [6],inhibition [7],inhibition [8],inhibition [9],inhibition [10],inhibition [11],inhibition [12],inhibition [13],inhibition [14],inhibition [15],inhibition [16],inhibition [17],inhibition [18],inhibition [19],inhibition [20]
NS(=O)(=O)c1ccc(NC=C2C(=O)Nc3ccc4ncsc4c32)cc1,26.5%,12.2%,43.8%,12.2%,26.7%,6.96%,29.7%,3.96%,6.03%,2.7%,15.1%,9.37%,50.7%,2.72%,23.6%,22.7%,63.7%,60.5%,71%,68.4%
Nc1nccc(-c2c(-c3ccc(F)cc3)nn3cc(C(F)(F)F)ccc23)n1,2.33%,-0.1%,-0.25%,-1.56%,1.35%,1.38%,2.01%,1.17%,1.01%,-1.78%,0.43%,-0.26%,1.9%,-0.24%,-1.98%,-1.7%,-0.29%,0.31%,0.56%,-1.06%
O=S(=O)(CCOCc1ccc(-c2ccc3ncnc(Nc4ccc(OCc5cccc(F)c5)c(Cl)c4)c3c2)o1)c1ccccc1,0.6%,3.81%,6.35%,13%,8.7%,1.87%,3.13%,-2.12%,0.31%,-0.7%,1%,1.54%,2.21%,0.38%,0.42%,0.16%,2.6%,1.71%,8%,1.81%
CN1CCN(C(=O)c2ccc(NC(=O)Nc3ccc(N(C)c4ccnc(Nc5ccc(CS(C)(=O)=O)cc5)n4)cc3)cc2)CC1,8.13%,3.98%,22.7%,3.48%,6.42%,4.81%,10.6%,-0.19%,2.44%,6.56%,38.7%,2.49%,20.6%,3.54%,49.7%,-1.34%,26.2%,21.4%,69.2%,65.6%
Cc1ccc(Nc2ccnc(Nc3cccc(C(N)=O)c3)n2)cc1O,89.4%,58.8%,83.5%,-3.28%,17.2%,3.53%,13.7%,2.88%,3.49%,-2.42%,0.3%,5.16%,32.7%,5.29%,45.8%,-4.07%,14%,76.9%,90.7%,8.57%
N#Cc1c(NC(=O)c2ccccc2F)sc2c1CCCC2,3.17%,-1.54%,0.95%,-4.1%,0.01%,1.34%,-1.12%,-1.06%,-1.27%,-1%,0.32%,0.4%,-1.49%,-0.7%,-1.01%,-1.04%,2.45%,-3.31%,-0.36%,-4.4%
COc1cc2ncn(-c3cc(OCc4ccccc4S(C)(=O)=O)c(C#N)s3)c2cc1OC,76.8%,16.2%,61.8%,4.3%,5.83%,5.14%,5.1%,3.69%,3.13%,2.84%,11.5%,3.78%,5.39%,2.72%,29.4%,5.19%,55%,25.6%,67.3%,5.42%
CCS(=O)(=O)c1ccc(OC)c(Nc2ncc(-c3cccc(OC)c3)o2)c1,76.5%,21.1%,67.2%,2.1%,4.95%,0.3%,5.78%,3.08%,3.36%,1.61%,5.9%,-0.79%,-4.39%,0.87%,1.58%,-1.19%,5.85%,48.4%,73.2%,73.4%
COC(=O)c1cncc(/C=C/c2c(C)cc(O)cc2C)c1,20%,8.77%,37.5%,2.87%,2.99%,3.1%,0.15%,5.13%,2.83%,0.96%,1.55%,2.46%,4.21%,0.81%,2.05%,-1.76%,0.99%,2.37%,4.91%,32.9%
COC(=O)c1ccc2c(c1)C(=Cc1cc(Br)c(O)c(Br)c1)C(=O)N2,22.5%,5.59%,18.3%,3.29%,2.72%,3.96%,3.99%,1.56%,1.64%,2.44%,3%,3.26%,12.2%,1.7%,6.21%,1.39%,7.25%,3.9%,24.5%,3.84%
C[C@@H](Oc1cc(-n2cnc3ccc(OCC4CCN(C)CC4)cc32)sc1C(N)=O)c1ccccc1C(F)(F)F,12.6%,3.31%,32.6%,-4.89%,-1.61%,-0.09%,1.24%,-3.02%,-2.86%,-1.81%,0.89%,-1.08%,-2.39%,-0.93%,2.51%,-0.8%,30.1%,2.65%,34.4%,-0.76%
OCc1ccc(-c2nc(-c3ccccn3)c(-c3ccc4c(c3)OCO4)[nH]2)cc1,5.01%,9.2%,9.7%,1.56%,4.7%,3.33%,2.79%,4.43%,1.6%,1.59%,2.5%,3.55%,3.24%,2.17%,3.4%,-1.9%,0.74%,7.67%,6.53%,13.1%
Cc1ccc2c(c1)/C(=N/Nc1ccc(S(N)(=O)=O)cc1)C(=O)N2,0.85%,1.4%,6.19%,-1.37%,-2.24%,-0.03%,1.98%,-1.32%,-0.18%,0.66%,1.38%,-1.86%,-1.74%,-1.17%,-0.24%,0.33%,4.38%,2.62%,22.6%,27.8%
